Some test systems named below: BT-549 breast; MDA-MB-435 melanoma; SW-620 colon; MCF7 breast; HCT-116 colon; HCC-2998 colon; KM12 colon.
Assay in all cases: NCI-60 one-dose screen, 48 h (100 = growth as untreated, 0 = no growth, -100 = all killed)
Holding throughout (settings): 10 µM

About 83,000 compounds went through this panel and 20% of them were active in at least one assay; those are over-represented in the sample as a whole.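 Method: cells in 96-well plates; compound added at one concentration; 48 h incubation; percent growth measured; values under 10 scored active.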 Unmarked numbers belong to inactive results. Active and inactive are the calls of the source.

`CC(C)N(CCNc1nc(C(Cl)(Cl)Cl)nc2cc(Cl)ccc12)C(C)C`: the growth is 21.3% with BT-549 breast; -47.2% (active) in the assay with MDA-MB-435 melanoma; -30.6% (active) in the assay on SW-620 colon; -85.6% (active) in the assay with MCF7 breast; -90.6% (active) in the assay with HCT-116 colon; -50.2% (active) in the assay with HCC-2998 colon. Further, the growth in the assay with KM12 colon is -79.1% (active).
In the case of `COc1cc(NC(=O)c2sc3nc4c(cc3c2N)C(O)CCC4)cc(OC)c1` (stereo not given), the growth in the assay with BT-549 breast is 100%; with MDA-MB-435 melanoma, 8.37% (active); in the assay on SW-620 colon it was 66.1%; in the assay with MCF7 breast, 50.7%; in the assay on HCT-116 colon it was 84.2%; in the assay on HCC-2998 colon, 78.9%. The growth with KM12 colon is 69.5%.
On to `CC(=O)c1nc2ccccc2n1CCN1CCN(C)CC1`, for which the growth with BT-549 breast is 48.1%; with MDA-MB-435 melanoma it was -80.2% (active); in the assay with SW-620 colon, 29.6%; in the assay on MCF7 breast it was 17.8%; with HCT-116 colon, 11%; in the assay on HCC-2998 colon, 37.9%. Besides, the growth in the assay with KM12 colon was 14.1%.
Take `Nc1nc(N)c2c(ccc3nccc32)[nH]1`: the growth with BT-549 breast is 21%; with MDA-MB-435 melanoma, 34.8%; in the assay with SW-620 colon, 29.4%; in the assay with MCF7 breast, 54%; in the assay on HCT-116 colon it was 15.1%; in the assay with HCC-2998 colon, 54.4%. Besides, in the assay with KM12 colon, the growth was 62.4%.
For the compound `COc1cc(NC(=O)CSc2nc3ccccc3c(=O)n2CCc2ccccc2)cc(OC)c1OC`, the growth was -4.65% (active) with BT-549 breast; 32.1% in the assay on MDA-MB-435 melanoma; 48.6% with SW-620 colon; 51% in the assay on MCF7 breast; -0.608% (active) with HCT-116 colon; 35% in the assay with HCC-2998 colon. Moreover, in the assay on KM12 colon, the growth is 7.82% (active).
`CCOC(=O)N1C=CC2C=CC1C1C=CC=CC2N1C(=O)OCC` (stereo not given): the growth in the assay with BT-549 breast was 89.4%; in the assay on MDA-MB-435 melanoma it was 3.79% (active); with SW-620 colon, 82%; in the assay with MCF7 breast, 76.8%; in the assay with HCT-116 colon, 94.7%; in the assay on HCC-2998 colon it was 82.1%. Moreover, the growth in the assay with KM12 colon was 84.9%.
On to `COc1ccc2c(c1)N(CCO)C1=C(C(=O)OC1)C2c1cc(OC)c(OC)c(OC)c1` (stereo not given), for which the growth in the assay on BT-549 breast is 20.5%; in the assay on MDA-MB-435 melanoma it was -48.2% (active); in the assay with SW-620 colon, 19.4%; in the assay with MCF7 breast it was 19.3%; with HCT-116 colon, 4.03% (active); in the assay on KM12 colon, -43% (active).
For `CN1c2ccccc2[C@]2(Cc3ccccc3)Cc3ccccc3N[C@H]12`, the growth with BT-549 breast is 122%; in the assay on MDA-MB-435 melanoma, 117%; with SW-620 colon it was 101%; in the assay on MCF7 breast, 94.1%; in the assay with HCT-116 colon it was 91.8%; in the assay with HCC-2998 colon, 103%. In the assay with KM12 colon, the growth was 104%.
As to `c1ccc([I+]c2ccccc2)cc1`, the growth was 65.5% in the assay with BT-549 breast; 68.9% in the assay on MDA-MB-435 melanoma; 40.8% in the assay with SW-620 colon; 64% with MCF7 breast; 31% in the assay with HCT-116 colon; 41.9% in the assay on KM12 colon.
For the compound `COc1ccc(-c2nn(-c3cccc(NC(=O)c4ccc5c(c4)OCCO5)c3)cc2-c2ccncc2)cc1Cl`, the growth with BT-549 breast was 34.2%; in the assay with MDA-MB-435 melanoma, -61.8% (active); in the assay on SW-620 colon, 18.3%; with MCF7 breast, 2.05% (active); with HCT-116 colon it was 15.3%; in the assay with HCC-2998 colon, 46.5%. Further, the growth with KM12 colon was 9.37% (active).
`COc1ccc(-c2ccc3cc(C(=O)Nc4ccc(O)c(C(=O)/C=C/c5cc(OC)c(OC)c(OC)c5)c4)ccc3c2)cc1`: the growth was 102% in the assay with BT-549 breast; 93.4% in the assay with MDA-MB-435 melanoma; 94.2% with SW-620 colon; 87.3% with MCF7 breast; 79.2% with HCT-116 colon; 104% with KM12 colon.
Consider `O=C(Nc1ccc(OS(=O)(=O)c2ccccc2)cc1)C12CC3CC(CC(C3)C1)C2`, for which the growth in the assay with BT-549 breast was 25.8%; in the assay on MDA-MB-435 melanoma, 72.6%; with SW-620 colon, 5.02% (active); in the assay with MCF7 breast it was 32%; with HCT-116 colon, 32.8%; in the assay on HCC-2998 colon, 26.1%. Moreover, the growth with KM12 colon is 28.4%.
`O=C(Nc1cccc(-n2cc(-c3ccncc3)c(-c3cc(O)cc(Cl)c3)n2)c1)c1ccc(N2CCOCC2)c(C(F)(F)F)c1`: the growth in the assay on BT-549 breast was 52.2%; in the assay on MDA-MB-435 melanoma, 23%; with SW-620 colon, -26.2% (active); with MCF7 breast, 29.7%; in the assay with HCC-2998 colon, -3.65% (active).
In the case of `Cc1nc2oc3ccccc3c(=O)c2cc1C(=O)NCc1ccccc1`, the growth with BT-549 breast is 88%; in the assay on MDA-MB-435 melanoma, 65.3%; in the assay on SW-620 colon it was 72.4%; in the assay on MCF7 breast it was 43.8%; in the assay with HCC-2998 colon, 37.9%; in the assay with KM12 colon, 31.3%.
As to `COc1cc(-c2nc(Nc3nc4ccccc4s3)[nH]c(=O)c2C#N)cc(OC)c1O`, the growth in the assay with BT-549 breast is 98.1%; in the assay on MDA-MB-435 melanoma, 120%; in the assay with SW-620 colon, 110%; in the assay on MCF7 breast it was 95.7%; with HCC-2998 colon it was 104%; with KM12 colon, 114%.
Turning to `C=C1c2c(C)nn(-c3ccc(OC)cc3)c2N(C)C23C[C@@H]1C1(C)c4c(C)nn(-c5ccc(OC)cc5)c4N(C)C(C)(C[C@H]12)C3` (stereo not given in full), the growth in the assay on BT-549 breast was 32.9%; in the assay on MDA-MB-435 melanoma it was 34%; with SW-620 colon, 31.4%; in the assay on MCF7 breast, 20.8%; in the assay on HCC-2998 colon, 34.9%; in the assay with KM12 colon, 28.6%.
Consider `COc1cccc(C2C3=C(COC3=O)N(CCO)c3cc(OC)ccc32)c1` (stereo not given), for which the growth in the assay on BT-549 breast is 16.9%; in the assay with MDA-MB-435 melanoma it was -44.7% (active); in the assay with SW-620 colon, 21%; with MCF7 breast, 23%; in the assay on HCT-116 colon it was 10.6%; in the assay with KM12 colon, -5.83% (active).
For `O=C(CNC(=O)OCc1ccccc1)NCC(=O)Oc1ccc([N+](=O)[O-])cc1`, the growth was 101% in the assay on BT-549 breast; 98.4% in the assay on MDA-MB-435 melanoma; 95.9% in the assay on SW-620 colon; 95.8% in the assay on MCF7 breast; 102% in the assay with KM12 colon.

Source of the values: PubChem BioAssay (NCI).
